Experimental data from the supplement of paper PMC7411054.

Tests used:
Experiment in all cases: phenotypically active (imaging signature differs from DMSO and reproducible) at any of 0.3-9 uM (binary (1 = active, 0 = inactive)); higher = active
Conditions in all cases: treatment time: 24 h
A549-ACTB-RAB5A = tested on: A549-ACTB-RAB5A
Method in brief: (§1)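 Two criteria together defined phenotypic activity: deviation and reproducibility. Deviation meant ≥3 of 4 wells beyond the 95th percentile of Euclidean distances in solvent control wells, and reproducibility meant a median replicate Pearson correlation above the 95th percentile of non-replicates. Wells had been treated for 24 h at 0.3, 1, 3 or 9 µM in fifteen gene-edited A549, HepG2 and WPMY1 reporter lines before live imaging.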

A549-CANX-COX4 = tested on: A549-CANX-COX4
Method in brief: as §1

A549-GM130-SQSTM1 = tested on: A549-GM130-SQSTM1
Method in brief: as §1

A549-TP53BP1-CLTA = tested on: A549-TP53BP1-CLTA
Method in brief: as §1

A549-TUBA1B-RELA = tested on: A549-TUBA1B-RELA
Method in brief: as §1

HepG2-ACTB-RAB5A = tested on: HepG2-ACTB-RAB5A
Method in brief: as §1

HepG2-CANX-COX4 = tested on: HepG2-CANX-COX4
Method in brief: as §1

HepG2-GM130-SQSTM1 = tested on: HepG2-GM130-SQSTM1
Method in brief: as §1

HepG2-TP53BP1-CLTA = tested on: HepG2-TP53BP1-CLTA
Method in brief: as §1

HepG2-TUBA1B-RELA = tested on: HepG2-TUBA1B-RELA
Method in brief: as §1

WPMY1-ACTB-RAB5A = tested on: WPMY1-ACTB-RAB5A
Method in brief: as §1

WPMY1-CANX-COX4 = tested on: WPMY1-CANX-COX4
Method in brief: as §1

WPMY1-GM130-SQSTM1 = tested on: WPMY1-GM130-SQSTM1
Method in brief: as §1

WPMY1-TP53BP1-CLTA = tested on: WPMY1-TP53BP1-CLTA
Method in brief: as §1

WPMY1-TUBA1B-RELA = tested on: WPMY1-TUBA1B-RELA
Method in brief: as §1

Measured: phenotypically active

Cc1ccc(N(CC2=NCCN2)c2cccc(O)c2)cc1 [phentolamine]
inactive: A549-ACTB-RAB5A 0 | A549-CANX-COX4 0 | A549-GM130-SQSTM1 0 | A549-TP53BP1-CLTA 0 | A549-TUBA1B-RELA 0 | HepG2-ACTB-RAB5A 0 | HepG2-CANX-COX4 0 | HepG2-GM130-SQSTM1 0 | HepG2-TP53BP1-CLTA 0 | HepG2-TUBA1B-RELA 0 | WPMY1-ACTB-RAB5A 0 | WPMY1-CANX-COX4 0 | WPMY1-GM130-SQSTM1 0 | WPMY1-TP53BP1-CLTA 0 | WPMY1-TUBA1B-RELA 0

COc1cc2c(cc1OC)C(=O)C(CC1CCN(Cc3ccccc3)CC1)C2 (stereo not given) [donepezil]
inactive: A549-ACTB-RAB5A 0 | A549-CANX-COX4 0 | A549-GM130-SQSTM1 0 | A549-TP53BP1-CLTA 0 | A549-TUBA1B-RELA 0 | HepG2-ACTB-RAB5A 0 | HepG2-CANX-COX4 0 | HepG2-GM130-SQSTM1 0 | HepG2-TP53BP1-CLTA 0 | HepG2-TUBA1B-RELA 0 | WPMY1-ACTB-RAB5A 0 | WPMY1-CANX-COX4 0 | WPMY1-GM130-SQSTM1 0 | WPMY1-TP53BP1-CLTA 0 | WPMY1-TUBA1B-RELA 0

CC[N@@+]1(C)[C@@H]2CC[C@H]1C[C@@H](OC(=O)[C@]1(c3ccccc3)CC[C@H](C(=O)O[C@H]3C[C@H]4CC[C@@H](C3)[N@+]4(C)CC)c3ccccc31)C2 [beta- Belladonnine dichloroethylate]
inactive: A549-ACTB-RAB5A 0 | A549-CANX-COX4 0 | A549-GM130-SQSTM1 0 | A549-TP53BP1-CLTA 0 | A549-TUBA1B-RELA 0 | HepG2-ACTB-RAB5A 0 | HepG2-CANX-COX4 0 | HepG2-GM130-SQSTM1 0 | HepG2-TP53BP1-CLTA 0 | HepG2-TUBA1B-RELA 0 | WPMY1-ACTB-RAB5A 0 | WPMY1-CANX-COX4 0 | WPMY1-GM130-SQSTM1 0 | WPMY1-TP53BP1-CLTA 0 | WPMY1-TUBA1B-RELA 0

CCC1(c2ccccc2)C(=O)NCNC1=O [primidone]
inactive: A549-ACTB-RAB5A 0 | A549-CANX-COX4 0 | A549-GM130-SQSTM1 0 | A549-TP53BP1-CLTA 0 | A549-TUBA1B-RELA 0 | HepG2-ACTB-RAB5A 0 | HepG2-CANX-COX4 0 | HepG2-GM130-SQSTM1 0 | HepG2-TP53BP1-CLTA 0 | HepG2-TUBA1B-RELA 0 | WPMY1-ACTB-RAB5A 0 | WPMY1-CANX-COX4 0 | WPMY1-GM130-SQSTM1 0 | WPMY1-TP53BP1-CLTA 0 | WPMY1-TUBA1B-RELA 0

COCCc1ccc(OCC(O)CNC(C)C)cc1 (stereo not given) [metoprolol]
inactive: A549-ACTB-RAB5A 0 | A549-CANX-COX4 0 | A549-GM130-SQSTM1 0 | A549-TP53BP1-CLTA 0 | A549-TUBA1B-RELA 0 | HepG2-ACTB-RAB5A 0 | HepG2-CANX-COX4 0 | HepG2-GM130-SQSTM1 0 | HepG2-TP53BP1-CLTA 0 | HepG2-TUBA1B-RELA 0 | WPMY1-ACTB-RAB5A 0 | WPMY1-CANX-COX4 0 | WPMY1-GM130-SQSTM1 0 | WPMY1-TP53BP1-CLTA 0 | WPMY1-TUBA1B-RELA 0

Cc1c(F)cc(C(=O)NC2CC2)cc1-c1ccc(C(=O)NCC(C)(C)C)cn1 [losmapimod]
inactive: A549-ACTB-RAB5A 0 | A549-CANX-COX4 0 | A549-GM130-SQSTM1 0 | A549-TP53BP1-CLTA 0 | A549-TUBA1B-RELA 0 | HepG2-ACTB-RAB5A 0 | HepG2-CANX-COX4 0 | HepG2-GM130-SQSTM1 0 | HepG2-TP53BP1-CLTA 0 | HepG2-TUBA1B-RELA 0 | WPMY1-ACTB-RAB5A 0 | WPMY1-CANX-COX4 0 | WPMY1-GM130-SQSTM1 0 | WPMY1-TP53BP1-CLTA 0 | WPMY1-TUBA1B-RELA 0

O=C(O)c1cc(/N=N/c2ccc(S(=O)(=O)Nc3ccccn3)cc2)ccc1O [Sulfasalazine]
inactive: A549-ACTB-RAB5A 0 | A549-CANX-COX4 0 | A549-GM130-SQSTM1 0 | A549-TP53BP1-CLTA 0 | A549-TUBA1B-RELA 0 | HepG2-ACTB-RAB5A 0 | HepG2-CANX-COX4 0 | HepG2-GM130-SQSTM1 0 | HepG2-TP53BP1-CLTA 0 | HepG2-TUBA1B-RELA 0 | WPMY1-ACTB-RAB5A 0 | WPMY1-CANX-COX4 0 | WPMY1-GM130-SQSTM1 0 | WPMY1-TP53BP1-CLTA 0 | WPMY1-TUBA1B-RELA 0

CC(C)NCCCC1(C(N)=O)c2ccccc2-c2ccccc21 [indecainide]
inactive: A549-ACTB-RAB5A 0 | A549-CANX-COX4 0 | A549-GM130-SQSTM1 0 | A549-TP53BP1-CLTA 0 | A549-TUBA1B-RELA 0 | HepG2-ACTB-RAB5A 0 | HepG2-CANX-COX4 0 | HepG2-GM130-SQSTM1 0 | HepG2-TP53BP1-CLTA 0 | HepG2-TUBA1B-RELA 0 | WPMY1-ACTB-RAB5A 0 | WPMY1-CANX-COX4 0 | WPMY1-GM130-SQSTM1 0 | WPMY1-TP53BP1-CLTA 0 | WPMY1-TUBA1B-RELA 0

CCOC(=O)CCNc1cc(N2CCc3ccccc3CC2)nc(-c2cccnc2)n1
inactive: A549-ACTB-RAB5A 0 | A549-CANX-COX4 0 | A549-GM130-SQSTM1 0 | A549-TP53BP1-CLTA 0 | A549-TUBA1B-RELA 0 | HepG2-ACTB-RAB5A 0 | HepG2-CANX-COX4 0 | HepG2-GM130-SQSTM1 0 | HepG2-TP53BP1-CLTA 0 | HepG2-TUBA1B-RELA 0 | WPMY1-ACTB-RAB5A 0 | WPMY1-CANX-COX4 0 | WPMY1-GM130-SQSTM1 0 | WPMY1-TP53BP1-CLTA 0 | WPMY1-TUBA1B-RELA 0

N#Cc1ccc(C(c2ccc(C#N)cc2)n2cncn2)cc1 [Letrozole]
inactive: A549-ACTB-RAB5A 0 | A549-CANX-COX4 0 | A549-GM130-SQSTM1 0 | A549-TP53BP1-CLTA 0 | A549-TUBA1B-RELA 0 | HepG2-ACTB-RAB5A 0 | HepG2-CANX-COX4 0 | HepG2-GM130-SQSTM1 0 | HepG2-TP53BP1-CLTA 0 | HepG2-TUBA1B-RELA 0 | WPMY1-ACTB-RAB5A 0 | WPMY1-CANX-COX4 0 | WPMY1-GM130-SQSTM1 0 | WPMY1-TP53BP1-CLTA 0 | WPMY1-TUBA1B-RELA 0

Cc1cc(O)cc2c1C(=O)Oc1cc3c(c(O)c1O2)C(=O)OC3 [Variolaric acid]
inactive: A549-ACTB-RAB5A 0 | A549-CANX-COX4 0 | A549-GM130-SQSTM1 0 | A549-TP53BP1-CLTA 0 | A549-TUBA1B-RELA 0 | HepG2-ACTB-RAB5A 0 | HepG2-CANX-COX4 0 | HepG2-GM130-SQSTM1 0 | HepG2-TP53BP1-CLTA 0 | HepG2-TUBA1B-RELA 0 | WPMY1-ACTB-RAB5A 0 | WPMY1-CANX-COX4 0 | WPMY1-GM130-SQSTM1 0 | WPMY1-TP53BP1-CLTA 0 | WPMY1-TUBA1B-RELA 0

NC(=O)N1c2ccccc2C=Cc2ccccc21 [carbamazepine]
inactive: A549-ACTB-RAB5A 0 | A549-CANX-COX4 0 | A549-GM130-SQSTM1 0 | A549-TP53BP1-CLTA 0 | A549-TUBA1B-RELA 0 | HepG2-ACTB-RAB5A 0 | HepG2-CANX-COX4 0 | HepG2-GM130-SQSTM1 0 | HepG2-TP53BP1-CLTA 0 | HepG2-TUBA1B-RELA 0 | WPMY1-ACTB-RAB5A 0 | WPMY1-CANX-COX4 0 | WPMY1-GM130-SQSTM1 0 | WPMY1-TP53BP1-CLTA 0 | WPMY1-TUBA1B-RELA 0
